# Screens from PubChem BioAssay.
# Cruzain noTriton = inhibitors of Trypanosoma cruzi cruzain without detergent; purified cruzain, Z-FR-AMC fluorescence, no detergent; Potency, µM, actives largely listed as inhibitors; 200,000 compounds, 2.3% hits; AID 1476; also: nearly all actives have a fitted effect of over 40% in size
# Target sequence (P25779 123-467 limits assumed): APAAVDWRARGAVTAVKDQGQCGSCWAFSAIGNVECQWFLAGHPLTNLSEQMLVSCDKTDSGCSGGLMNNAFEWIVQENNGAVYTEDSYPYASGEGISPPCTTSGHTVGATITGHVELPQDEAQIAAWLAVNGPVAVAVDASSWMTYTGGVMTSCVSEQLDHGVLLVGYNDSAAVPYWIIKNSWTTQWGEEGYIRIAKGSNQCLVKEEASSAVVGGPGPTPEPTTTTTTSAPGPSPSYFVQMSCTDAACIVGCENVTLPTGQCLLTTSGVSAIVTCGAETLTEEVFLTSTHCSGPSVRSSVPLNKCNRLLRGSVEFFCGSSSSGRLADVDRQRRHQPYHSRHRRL
#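 Detergent-free condition (0.00005% Triton X-100) in acetate buffer pH 5.5 with DTT. 1.5 nM enzyme and compound were pre-mixed 15 min, then 2 uM Z-FR-AMC substrate added; reaction progress from fluorescence change between first and third reads (60 s).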
# Cruzain Triton = blocks cruzain activity in presence of Triton detergent. purified cruzain, Z-FR-AMC fluorescence, 0.01% Triton. Potency, µM, most hits filed as inhibitors. 200,000 compounds, 0.43% hits. P25779. AID 1478; also: nearly all actives have a fitted effect of over 40% in size
#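 Purified cruzain (1.5 nM final) was preincubated with compounds for 15 min at room temperature in 100 mM sodium acetate pH 5.5, 5 mM DTT, 0.01% Triton X-100. Reaction started with 2 uM Z-FR-AMC; AMC fluorescence change over 60 s gave activity.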
# A number is an active result; n = inactive; u = inconclusive; ! = not confirmed by another sample. Hits are enriched below; roughly 2.6% of the tested compounds scored in any of these assays. Calls follow the shape of the dose curve; as a rule, active = well fitted curve in the direction sought with a large enough effect; inconclusive = small, poorly fitted or top-dose-only effect, or another doubt; inactive = no such curve, though single readings can be large; an effect the other way counts as inactive or inconclusive.
SMILES,Cruzain noTriton,Cruzain Triton
COc1ccc(C2C=C(c3ccc(F)cc3)Nc3nc(-c4ccc(Cl)cc4)nn32)cc1 (configuration not stated),n,n
O=C(CCc1ccccc1)NC(NC(=S)Nc1ccc(Cl)cc1)C(Cl)(Cl)Cl (configuration not stated),25µM,n
Cc1ccc2c(c1)[nH]c1c(=O)n(CCC3=CCCCC3)cnc12,20µM,n
COc1cc(NC(=O)N2CCc3c(sc4c3CCCC4)C2c2ccccc2)cc(OC)c1OC (configuration not stated),u,n
O=C(Nc1ccc(F)cc1F)c1ccc(COc2c(F)c(F)cc(F)c2F)o1,n,n
O=C(Cn1cc(S(=O)(=O)N2CCN(c3ccccc3F)CC2)c2ccccc2c1=O)Nc1ccc(F)cc1Cl,u,n
CC(=O)c1nn(-c2cccc(Br)c2)cc1C(=O)c1ccc2ccccc2c1,10µM,n
Cc1nn2c(=O)cc(COc3ccc(/C=C(\C#N)C(=O)Nc4ccc(F)cc4)cc3)nc2s1,n,n
CCOc1ccc2nc(NC(=O)CSc3nc4ccccc4c(=O)n3Cc3ccco3)sc2c1,7.94µM,n
C/C(=N\N=C(/N)SC1CC(=O)N(c2ccc(Br)cc2)C1=O)c1cccs1 (configuration not stated),u,n
COC(=O)c1cc(=O)c(O)c2c(O)c(O)ccc2c1,n,n
CCC(C)NC(=O)c1sc2nc(C)c(C(=O)Nc3ccc(C)cc3C)c(-c3ccc(Br)cc3)c2c1N (configuration not stated),n,n
COc1ccc(-c2cc(C(F)(F)F)n3nc(C(=O)OC(C)C)cc3n2)cc1,n,n
COc1ccc(-c2c/c(=N\c3nc(-c4ccccc4)c(C)s3)c3ccccc3o2)cc1O,10µM,n
Cc1csc2nc(-c3ccc(NS(=O)(=O)c4cccc(F)c4)cc3)cn12,u,n
Cc1ccc(NC(=O)CN2CCN(c3ccccc3F)CC2)cc1F,n,n
Cc1ccc(CNC(=O)c2cc3c(=O)n(C)c4ccccc4c3n2C)cc1,u,n
Cc1cc(Br)ccc1NC(=O)C(Cc1ccccc1)NS(=O)(=O)c1ccc(Br)s1 (configuration not stated),n,n
COc1ccc(/C=N/NC(N)=S)cc1OC(=O)c1cccc2ccccc12,25µM,n
O=[N+]([O-])c1ccc(N/N=C\c2ccccc2OCc2ccccc2)cc1,25µM,n
C/C(=C\c1ccc(C(=O)O)cc1)c1ccc2c(c1)C(C)(C)CCC2(C)C,6.3µM!,n
Cc1ccc(NC(=O)/C(C#N)=C\c2ccc(Cl)cc2Cl)cc1C,n,n
N#CCC(=N)N1CCN(c2ccc(Cl)cc2)CC1,13µM,n
Cc1cc(C)n(C(C[N+](=O)[O-])c2ccc(Cl)cc2)n1 (configuration not stated),20µM,n
O=C(CNc1ccccc1)N/N=C/c1ccc([N+](=O)[O-])cc1,n,n
SMILES,Cruzain noTriton,Cruzain Triton
CCOc1ccc2nc(NC(=S)NCc3ccccc3)sc2c1,25.1µM,n
Clc1ccc2nc(N3CCN(c4ccccc4)CC3)sc2c1,20µM,n
O=C(O)/C=C\c1ccc[c]([Sb])c1,n,n
COc1ccc(NC(=O)c2nn(C34CC5CC(CC(C5)C3)C4)cc2[N+](=O)[O-])cc1,n,n
O=C(O)C/C=C\CC(=O)O,n,n
COc1ccccc1/C=N/NC(=O)C1=NNC(c2ccccc2)(c2ccccc2)C1,16µM,n
CC(Sc1nnc(Nc2ccccc2)s1)C(=O)NC1CCCc2ccccc21 (configuration not stated),n,n
Cc1ccc(-c2nnn(CC(=O)N(c3cccc(O)c3)C(C(=O)NC(C)(C)C)c3cccs3)n2)o1 (configuration not stated),n,n
CC(C)C(C(=O)OCC(=O)c1cccc([N+](=O)[O-])c1)N1C(=O)[C@@H]2[C@H]3CC[C@H](C3)[C@@H]2C1=O (some centres not stated),u,16µM
COc1ccc2[nH]cc(CCNc3nc(-c4ccc(N(C)C)cc4)nc4ccccc34)c2c1,25µM,n
CCOc1ccc2nc(NC(=O)Nc3ccccc3)sc2c1,u,n
O=C(CSc1nc(-c2ccc(F)cc2)cc(C(F)(F)F)n1)NCCc1ccccc1,n,n
Cc1ccc(NC(=O)CN2C(=O)CCc3cc(S(=O)(=O)N4CCOCC4)ccc32)cc1F,n,n
CCCCCn1c(=N)c(S(=O)(=O)c2ccc(C)cc2)cc2c(=O)n3cc(C)ccc3nc21,n,n
Cc1ccc(C(=O)c2oc3ccccc3c2NC(=O)c2cc(-c3ccccc3O)n[nH]2)cc1,u,n
COc1cccc(C2CC(=O)Nc3c2c(=O)n(C)c2nc4ccccc4n32)c1OC (configuration not stated),n,n
Cc1nn(C(=O)c2cccc([N+](=O)[O-])c2C)c(C)c1S(=O)(=O)N1CCOCC1,n,n
CN(C)c1ccc(-c2nnn(CC(=O)N3c4ccccc4CCc4ccccc43)n2)cc1,32µM,n
Cc1ccc(C)c(N2CCN(S(=O)(=O)c3ccc4[nH]c(=O)c(=O)[nH]c4c3)CC2)c1,n,n
COC(=O)c1ccc(C(=O)NC(=S)Nc2nc3c(s2)CC(C)CC3)cc1 (configuration not stated),n,n
Fc1ccc(Nc2nc(SCc3cccc(Cl)c3)nc3ccccc23)cc1,n,n
N#Cc1c(NC(=O)CCn2cnc3ccccc3c2=O)oc(-c2ccccc2)c1-c1ccccc1,32µM,n
Cc1onc(-c2ccccc2Cl)c1C(=O)Nc1nnc(-c2ccc(Cl)cc2Cl)s1,u,n
COc1cc(NC(=O)c2ccc3oc(=O)c(S(=O)(=O)c4ccccc4)cc3c2)cc(OC)c1,n,n
O=c1[nH]cc(CS(=O)(=O)Cc2c[nH]c(=O)[nH]c2=O)c(=O)[nH]1,n,n
SMILES,Cruzain noTriton,Cruzain Triton
Cn1c(=O)c2c(ncn2CC(=O)Nc2cccc(Cl)c2Cl)n(C)c1=O,u,28µM
CC1=CN2C(=N)/C(=C/c3ccco3)C(=O)N=C2S1,n,n
COc1ccccc1NC(=O)C1=C(C)Nc2c(C(=O)Nc3cccc(C)c3)cnn2C1c1ccccc1Cl (configuration not stated),25.1µM,n
COc1ccc(NC(=O)CC2C(=O)N(c3ccc(C)cc3)C(=O)N2C2CCCC2)cc1 (configuration not stated),n,n
Cc1ccccc1C(=O)Nc1cccc(NC(=O)c2ccc(C(C)(C)C)cc2)c1,n,n
C=CCOC(=O)N[C@@H](c1cccs1)C(C(C)=O)C(C)=O,n,n
CCc1cccc(CC)c1NC(=O)C1SC(=Nc2ccccc2C)C(c2nc3ccccc3s2)=C1N (configuration not stated),6.3µM,n
COc1cc(C(CC(=O)NCc2ccc(F)cc2)N2Cc3ccccc3C2=O)cc(OC)c1OC (configuration not stated),n,n
CC(=O)N1CCc2cc(S(=O)(=O)CCC(=O)N3CCN(c4cccc(C)c4C)CC3)ccc21,n,n
Cc1ccc(-c2nnc(Nc3ccc(C(=O)N(C)C)cc3)c3ccccc23)cc1S(=O)(=O)N(C)C,u,n
O=C(Nc1nnc(S(=O)(=O)N2CCc3ccccc32)s1)c1ccccc1Cl,n,n
O=C(COc1ccccc1)Nc1ccc([N+](=O)[O-])cc1,n,n
COc1ccccc1NC(=O)NCc1ccc2c(c1)OCO2,n,n
N#Cc1c(NC(=O)COC(=O)C2CC3C=CC2C3)oc(-c2ccccc2)c1-c1ccccc1 (configuration not stated),7.9µM,n
